CHOP inh = blocks CHOP induction under ER stress; CHO-K1 CHOP-promoter luciferase, tunicamycin-induced, 15-18 h; inhibition, % at 10 µM; 3.8% of 220,000 active;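 active = compounds that reduced the stress-induced luciferase reporter signal by more than about 70% of percent inhibition, limit read from the data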;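 note: 0% = tunicamycin plus vehicle and 100% = wells without tunicamycin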
Arbovirus inh = blocks arbovirus infection | arbovirus infection cell-based antiviral screen | inhibition, % at 10 µM | 0.37% of 200,000 active | AID 1251; in the data active = inhibition above about 30%
WT yeast gro inh = growth inhibition of WT yeast, mitochondrial fusion screen. inhibition, % at 10 µM. mitochondrial fusion phenotypic screen, WT strain. 2.1% of 190,000 active; in the data active = inhibition above about 58%; tested in S. cerevisiae
L major viab = Leishmania major promastigote growth inhibition; Leishmania major promastigotes, resazurin fluorescence viability; AID 1063; inhibition, % at 10 µM; 9% of 200,000 active; in the data active = inhibition above about 50%;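 note: promastigotes grown with compound for 44 hours at 28 °C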
* marks the source's active call; other numbers are inactive results; · = no result shown; ! = a repeat was not active. A selection: hits, their analogues and other compounds. The true share with any hit is near 12%.

SMILES	CHOP inh	Arbovirus inh	WT yeast gro inh	L major viab
Cc1ccc(OCc2ccc(C(=O)Nc3nc4ccccc4n3Cc3ccccc3)o2)c([N+](=O)[O-])c1	88*	-45	·	7
O=C(CNC(=O)C(c1ccccc1)c1ccccc1)N/N=C/c1ccc(O)cc1O	61	·	·	·
CC(Oc1ccc(Cl)cc1Cl)C(=O)Nc1ccc(N2CCN(C)CC2)cc1 (configuration not stated)	5	8	26	100*
CCCc1ccc(S(=O)(=O)NCCc2ccncc2)cc1	66	10	4	0
O=C(Nc1ccc(Cl)cc1)OCc1cn(-c2ccc(Cl)cc2)nn1	73*	-10	5	-5
CS(=O)(=O)N(Cc1ccc(Cl)cc1)c1ccc(C(=O)N2CCN(c3ccccc3)CC2)cc1	34	-13	27	13
CC(NC(=O)C(C)(C)C)C(c1cccs1)N1CCOCC1 (configuration not stated)	16	·	·	·
Cc1cc(C)c2nc(C(F)(F)F)nc(N3CC(C)OC(C)C3)c2c1 (configuration not stated)	41	0	77*	10
Cc1cccc(N2C(=O)/C(=C\c3ccc(OC(F)F)cc3)c3ccccc3C2=O)c1	11	-5	7	5
O=C(CS(=O)(=O)c1ccccc1)Nc1nc(-c2ccccc2)cs1	40	0	19	33
CCOC(=O)c1cnc(SC)nc1Sc1ccccc1	75*	4	24	-5
Clc1ccc(CN2CCN(c3ccccc3)CC2)cn1	8	2	2	38
O=C(OCc1cnc(Cl)s1)c1ccccc1Cl	14	-1	-17	-5
CNC1=C([N+](=O)[O-])CC([N+](=O)[O-])=C(N2CCNCC2)N1C	-6	11	12	-9
O=C(Nc1cccc(F)c1)c1c(F)c(F)c(F)c(F)c1F	79*	2	10	9
CNC(=O)CCN(Cc1ccco1)S(=O)(=O)c1ccc(OC)c(OC)c1	-4	·	·	·
Brc1ccc(-c2ccc(/C=N/Nc3nc(N4CCOCC4)nc(N4CCOCC4)n3)o2)cc1	58	1	12	4
CCOc1ccc(-c2csc(NC(=O)c3ccc(S(=O)(=O)N4CCc5ccccc5C4)cc3)n2)cc1	1	-3	-23	5
O=C(Nc1ccc(-c2nc3ccccc3[nH]2)cc1)c1ccccc1NS(=O)(=O)c1ccc(F)cc1	20	-2	-9	-9
Cn1c(CNc2nc3ccccc3n2CCN2CCCCC2)nc2ccccc21	-26	5	6	99*
Cc1ccccc1-c1cc(-c2ccccc2O)n[nH]1	80*	4	73	19
CCc1ccccc1NC(=O)NC1CC2CCC(C1)N2Cc1cccs1 (configuration not stated)	11	-3	7	76*
C=CCn1c(=O)/c(=C/c2ccc(F)cc2)s/c1=C(\C#N)c1nnc2n1CCCCC2	11	7	-2	61*
CC1CN(CCCCOc2ccc(F)cc2)CC(C)O1 (configuration not stated)	2	1	15	85*
CC(C(=O)Nc1ccc2c(c1)OCO2)N(c1ccc(Cl)cc1)S(C)(=O)=O (configuration not stated)	10	15	3	97*
SMILES	CHOP inh	Arbovirus inh	WT yeast gro inh	L major viab
N#C/C(=N\Nc1cccc([N+](=O)[O-])c1)C(=O)c1ccc(Br)cc1	79*	-23	67*	14
CC(C)c1ccccc1NC(=S)NCCCn1ccnc1	7	6	-7	-6
CCCNC(=O)NC(=O)COC(=O)c1ccc(S(=O)(=O)N(C)c2ccccc2OC)cc1	0	-13	-12	73*
O=C(N/C=N/OCc1ccc(Cl)cc1Cl)NOCc1ncc(C(F)(F)F)cc1Cl	95*	-41	69*	-2
O=C(N/N=C\c1ccccn1)c1ccccc1O	2	-4	5	69*
C=C(C)COc1ccc2c(CC)cc(=O)oc2c1C	38	-13	-22	62*
Cc1ccc(C)c(NS(=O)(=O)c2c(C)ccc3nsnc23)c1	12	-8	6	24
Cc1ccc(NC(=S)N2CCN(C)CC2)c(C)c1	-4	1	13	-6
Cc1ccc(C)c(NC(=S)N2CCCCCC2)c1	4	-4	1	-6
CCOc1cc(CNC)ccc1OCC(=O)NC(C)(C)C	0	4	21	4
CCCOc1ccc(C2C(=O)N(C3CCCCC3)CC(=O)N2C2CC2)cc1OC (configuration not stated)	-3	5	-2	2
Cc1ccc(SCC(=O)NC(=O)c2ccc(S(=O)(=O)N(C)C)cc2)cc1C	7	0	3	-4
Cc1ccc(/C(O)=C/C(=O)C(=O)NNC(=O)C(O)(c2ccccc2)c2ccccc2)cc1	85*	-1	-7	-12
CC1=C(C(=O)Nc2ccccc2)C(c2ccc3c(c2)OCO3)C2=C(CCCC2=O)N1 (configuration not stated)	-5	7	1	0
Cc1ccccc1Nc1nc(N)c2ccccc2n1	33	-3	47	96*
COc1ccc2c(-c3ccccc3)cc(SC(C)C(N)=O)nc2c1 (configuration not stated)	-2	-9	19	81*
Cc1ccc(S(=O)(=O)CCC(=O)OCc2ccc(Cl)cc2)cc1	-3	2	30	55*
CCn1cc(Br)c(-c2nc3ccccc3c(=O)n2N)n1	90*	2	5	-4
O=c1c2nncn2c2cc(C(F)(F)F)ccc2n1CCNc1ncc(C(F)(F)F)cc1Cl	85*	·	·	·
COc1cccc(/C=C/C(=O)c2ccc(NC3=NCCCS3)cc2)c1	-78	-33	28	99*
COc1cccc(/C=N/Nc2ccc(C(=O)O)cc2)c1O	101*	-8	48	5
CC1=CC(=O)C(C(C)=Nc2ccccc2Cl)C(=O)O1 (configuration not stated)	4	·	·	·
COc1ccc(N2C(=O)CC(Sc3ccccc3C(=O)O)C2=O)c([N+](=O)[O-])c1 (configuration not stated)	-20	-2	0	-6
CCCCNC(=O)CSc1nc2ccccc2n1S(=O)(=O)c1ccc(Cl)cc1	75*	4	-14	17
COc1ccc(-c2nc(-c3ccccn3)ncc2S(C)(=O)=O)cc1	16	9	-10	-6
SMILES	CHOP inh	Arbovirus inh	WT yeast gro inh	L major viab
O=C(CN1C(=O)COc2ccccc21)NCc1ccc(C(=O)O)cc1	3	1	6	-6
CSc1ncc(CN2CCCC(C(=O)c3ccc(C(C)(C)C)cc3)C2)cn1 (configuration not stated)	12	-18	46	88*
Nc1c(S(=O)(=O)c2ccccc2)c2nc3ccccc3nc2n1/N=C/c1ccco1	19	10	2	17
COCCNc1nnc(SCC(=O)Nc2sc3c(c2C(=O)c2ccccc2)CCCC3)s1	30	7	13	7
CSCCC(NC(=O)c1cc([N+](=O)[O-])ccc1Cl)C(=O)O (configuration not stated)	-14	12	-40	-4
COc1ccccc1NC(=S)N1CCN(C/C=C/c2ccccc2)CC1	-6	5	11	67*
O=c1[nH]c(Cn2nnc(-c3ccccc3)n2)nc2scc(-c3ccccc3)c12	89*	17	8	-2
COc1ccc(OCC(O)Cn2c(=N)n(CCN3CCCCC3)c3ccccc32)cc1 (configuration not stated)	42	-17	-9	100*
